# High-throughput results (PubChem BioAssay)
# EBV gp42 block = inhibitors of Epstein-Barr virus glycoprotein 42; Q1HVG2; Fluorescence polarization binding assay, mP read-out; inhibition, % (tested at 21.74 µM); 220,000 compounds, 0.42% hits; in the data active = inhibition above about 50%
# Target sequence (Q1HVG2 whole entry, looked up): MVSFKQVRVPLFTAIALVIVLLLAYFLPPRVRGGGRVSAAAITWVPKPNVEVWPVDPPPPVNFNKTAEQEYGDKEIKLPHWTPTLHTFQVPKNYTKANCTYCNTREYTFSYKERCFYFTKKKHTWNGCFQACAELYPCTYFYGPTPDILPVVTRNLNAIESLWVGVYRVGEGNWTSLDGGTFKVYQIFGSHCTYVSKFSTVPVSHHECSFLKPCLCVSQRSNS
# eIF4E-4G inh = eIF4E/eIF4G interaction inhibition in translation initiation; inhibition, % at 21.7 µM; TR-FRET eIF4E-eIF4GI(517-606) binding, 2 h; AID 782; P63073+Q04637; 220,000 compounds, 0.37% hits;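 active = inhibition above about 30%, limit read from the data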;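 also: 0% = full FRET control wells and 100% = background wells lacking eIF4GI fragment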
# PABP1 MLLE inh = inhibitors of microRNA-mediated deadenylation, human PABP1 MLLE binding; 360,000 compounds, 0.36% hits; P11940; inhibition, % at 20 µM; GST-MLLE / FITC-PAM2 fluorescence polarization; in the data active = inhibition above about 35%, passing the limit was not always enough;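 also: plate controls were DMSO wells with GST-MLLE for no effect and wells lacking GST-MLLE protein for full effect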
# PABP FP inh = PABP-poly(A) binding inhibition; AID 2014; calls only at 35 µM; 290,000 compounds, 1% hits; PABP-poly(A) RNA binding, fluorescence polarization;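 also: calls also rest on retests at 20 µM and on dose response follow-up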
# eIF4H FP inh = inhibitors of RNA binding by human eIF4H; 290,000 compounds, 0.94% hits; eIF4H fluorescence polarization binding assay; inhibition, % at 35 µM;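 also: calls also rest on retests at 20 µM and on dose response follow-up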
# * marks the source's active call; other numbers are inactive results; i = inactive; ? = inconclusive; . = not tested or not shown; + = active, no number. Sampled rows, rich in hits. Any-hit rate of the full collection: about 1.7%. Unless noted, no rule for the calls is given here.
SMILES,EBV gp42 block,eIF4E-4G inh,PABP1 MLLE inh,PABP FP inh,eIF4H FP inh
O=C(CN1C(=O)c2ccccc2S1(=O)=O)Nc1ncc(Cl)cc1Cl,.,.,49*,.,.
Cc1nc2ccccc2n2c(O)c(CC(=O)O)cc12,129*,2,123,i,12
Cc1ccc(N(CC(=O)NC2CCCCC2)C(=O)CCCC(=O)Nc2ccccn2)cc1,.,.,0,+,79*
COc1cccc(C(=O)NCCS(=O)(=O)NC2CCCC2)c1,.,.,-6,.,.
O=[N+]([O-])c1ccc(/C=N/n2c(CO)nc3ccccc32)s1,53*,1,20,i,-1
CCc1cccc(NS(=O)(=O)c2ccc3c(c2)NC(=O)CC(=O)N3)c1,4,0,22,i,-5
CC(=O)N1CCN(c2ccc(S(C)(=O)=O)cc2[N+](=O)[O-])CC1,3,-2,6,i,6
C=CCn1c(COc2ccc(OC)cc2)nnc1SCn1nnc2ccccc2c1=O,-3,-2,-40,+,+
CC1CCC(C(C)C)C(OC(=O)COC(=O)c2cccn2C)C1 (configuration not stated),-20,11,-1,i,-3
CCOc1cc(C2c3c(n[nH]c3C)C(=O)N2c2ccc(C)cc2)ccc1O (configuration not stated),-5,65*,8,i,-8
Cc1cc(=O)oc2c3c4c(cc12)OCCN4CCC3,65*,0,-49,i,42
CCOn1c(=O)c(=O)n(OC)c2ccccc21,-10,13,-2,i,4
O=C(CN1C(=O)/C(=C/c2ccccc2Cl)SC1=S)NC1CCS(=O)(=O)C1 (configuration not stated),.,.,39*,i,-3
CCN(CC)S(=O)(=O)c1ccc(NC(=O)c2cc(C(=O)OC)cc([N+](=O)[O-])c2)cc1,-20,33*,1,i,8
O=C(/C=C/c1cccc([N+](=O)[O-])c1)NC(=S)Nc1ccc(CN2CCOCC2)cc1,-23,-3,40*,i,-7
O=C(N/N=C/c1ccco1)c1cc(-c2cccs2)[nH]n1,-6,10,-3,+,60*
COc1ccc(C2=CC(c3ccco3)n3ncnc3N2)cc1 (configuration not stated),88*,0,144,i,?
Cc1ccc(S(=O)(=O)N[C@@H](C)C(=O)N2CCC(C(=O)N[C@@H](Cc3ccccc3)C(=O)O)CC2)cc1,.,.,-8,i,-9
CCCC(=O)Nc1ccc2oc(-c3ccncc3)nc2c1,-4,-24,-7,i,1
O=C(Nc1ccc(Cc2ccncc2)cc1)c1cccc([N+](=O)[O-])c1,4,3,-1,i,6
Cc1cc(C)n2nc(C(=O)NCc3ccccc3)cc2n1,-17,30*,28,i,4
Cn1c(SCC(=O)NC(=O)NCc2ccco2)nnc1-c1ccccc1,26,-11,0,+,92*
CC(C)(C)c1ccc(S(=O)(=O)N2CCN(CC(=O)NC(=O)NC3CCCCC3)CC2)cc1,.,.,15,.,.
Oc1[nH]c2ccccc2c1N=Nc1ccccc1Cl,.,.,4,.,.
C/C(=N\NC(=O)Cc1c(C)[nH][nH]c1=O)c1cccc(Br)c1,17,97*,-16,i,2
SMILES,EBV gp42 block,eIF4E-4G inh,PABP1 MLLE inh,PABP FP inh,eIF4H FP inh
CCOCc1cc(C)[nH]c(=O)c1C#N,-9,1,2,i,3
O=C(Nc1ccc2nc(-c3ccco3)c(-c3ccco3)nc2c1)N1CCCCCC1,78*,28,.,i,86
Cc1cccc(C)c1NC(=O)COC(=O)c1ccc2c(c1)OCO2,-4,2,0,i,6
COc1ccc(CC(=O)OCC(=O)NCc2ccco2)cc1OC,.,.,1,.,.
O=C(Nc1nc(-c2cccs2)cs1)c1ccco1,-11,4,14,i,0
COc1ccc(CN2CCN(C(=O)CC(C)C)CC2)c(OC)c1OC,-9,77*,10,i,13
NC(=O)c1ccsc1NC(=O)CSc1nc2ccccc2c(=O)n1CCCO,-28,-13,51*,i,1
COc1ccc(NC(=O)CSc2ccc3c4c(cccc24)C(=O)c2ccccc2-3)cc1,133*,-10,64,?,?
CCN(CC)c1ccc(NC(=O)CCS(=O)(=O)c2ccc(Br)cc2)c(C)c1,.,.,-10,+,93*
O=C(NCc1cccc(F)c1F)C1CCC(=O)N(C2CCCCCC2)C1 (configuration not stated),.,.,-5,i,18
CC(C)(C)C1=Nn2c(nnc2-c2ccccc2F)SC1,-27,.,-9,i,-1
CCc1cc(Br)ccc1NC(=S)NCCc1ccccc1,.,.,6,i,-9
COc1cc(/C=C/C(=O)OCC(=O)N2CCCC2)cc(OC)c1OC,.,.,8,.,.
CN(Cc1ccccc1)C(=O)COC(=O)/C=C/c1ccco1,19,48*,5,+,82*
C=C(C)C(=O)Nc1cccc(C2=NOC3(C2)C[C@@H](C(N)=O)N(C(=O)/C(C)=C/C)C3)c1 (some centres not stated),-14,10,-2,+,83*
CC(=O)NCc1ccc(C(=O)CSc2nnc(C3CC3)n2C2CC2)cc1,.,.,21,.,.
CCn1c(C)cc(/C=C2\SC(=O)N(CC(=O)Nc3ccc(C)c(C)c3)C2=O)c1C,-17,-16,5,i,-5
CCNC(=O)N(C)C[C@H]1N[C@@](Cc2ccccc2)(C(=O)OC)[C@H]2C(=O)N(C)C(=O)[C@@H]12,.,.,-2,.,.
CC(C)(C)C1=Nn2c(nnc2-c2ccccn2)SC1,-28,51*,-16,i,1
Cc1cc[n+](-c2[nH]c(=O)sc2/C=N/N=C(\[O-])c2ccccc2)cc1C,137*,4,158,i,?
CC(=O)Nc1ccc2sc(C)nc2c1,-13,64*,-3,i,5
Cc1nc2ccccc2cc1C(=O)N/N=C/c1ccco1,-8,15,-4,i,87*
CCCCNC(=O)c1c(CSc2ccccc2)noc1C(=O)NCc1ccccc1,-12,4,6,i,-3
COc1cccc(OC)c1C(=O)OCc1c(-c2ccccc2)ncc2ccccc12,.,.,6,.,.
O=C(c1ccco1)[C@@H]1[C@@H]2C(=O)N(c3ccc(F)cc3)C(=O)[C@@H]2C2c3ccccc3C=CN21 (some centres not stated),54*,-2,.,+,70
COC(=O)c1cc(NC(=O)Cc2cccs2)cc(C(=O)OC)c1,.,.,1,i,45
Cc1c(-c2ccccc2)cnc2c(C)cccc12,.,.,4,.,.
